Data as given in publication PMC5540273 (PLoS ONE, 2017).

Legend:
Settings in all cases: concentration: 1 μM, replicates: in singlicate; n = 1
[1] = system: MAPKAPK5
[2] = system: MARK1
[3] = system: MARK2
[4] = system: MARK3
[5] = system: MARK4
[6] = system: MAST1
[7] = system: T1, MEK1
T1 construct: gene MAP2K1

[8] = system: T2, MEK2
T2 construct: gene MAP2K2

[9] = system: T3, MEK3
T3 construct: gene MAP2K3

[10] = system: T4, MEK4
T4 construct: gene MAP2K4

[11] = system: T5, MEK5
T5 construct: gene MAP2K5

[12] = system: T6, MEK6
T6 construct: gene MAP2K6

[13] = system: MELK
[14] = system: MERTK
[15] = system: MET
[16] = system: T7, MINK
T7 construct: gene MINK1

[17] = system: MKK7
[18] = system: MKNK1
[19] = system: MKNK2
[20] = system: T8, MLCK
T8 construct: gene MYLK3
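Further: KINOMEscan kinase panel screen.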

Row | SMILES | %Inh [1] [%] | %Inh [2] [%] | %Inh [3] [%] | %Inh [4] [%] | %Inh [5] [%] | %Inh [6] [%] | %Inh [7] [%] | %Inh [8] [%] | %Inh [9] [%] | %Inh [10] [%] | %Inh [11] [%] | %Inh [12] [%] | %Inh [13] [%] | %Inh [14] [%] | %Inh [15] [%] | %Inh [16] [%] | %Inh [17] [%] | %Inh [18] [%] | %Inh [19] [%] | %Inh [20] [%]
1 | CCn1c(-c2nonc2N)nc2c(C#CC(C)(C)O)nc(OC[C@H](N)c3ccccc3)cc21 [GSK943949] | 7 | 54 | 0 | 0 | 37 | 4 | 1 | 0 | 69 | 15 | 0 | 0 | 63 | 21 | 0 | 5 | 0 | 5 | 0 | 34
2 | C[C@@H](Oc1cc(-n2cnc3cc(-c4ccnc(NCCS(C)(=O)=O)c4)ccc32)sc1C(N)=O)c1ccccc1Cl [GSK907232] | 0 | 11 | 34 | 43 | 20 | 6 | 0 | 0 | 0 | 26 | 56 | 0 | 0 | 90.9 | 36 | 1 | 0 | 0 | 7 | 0
3 | COc1ccc(Nc2nccc(N3CCC(NC(=O)Nc4cccc(OC)c4)C3)n2)cc1 (stereo not shown) [GSK1379742] | 0 | 0 | 0 | 0 | 0 | 23 | 0 | 0 | 0 | 24 | 46 | 0 | 7 | 19 | 0 | 0 | 0 | 3 | 0 | 0
4 | Cc1cccc(Nc2nc(N[C@H]3CCNC3)ncc2C(N)=O)c1.Cl [GSK2197149] | 0 | 0 | 19 | 0 | 4 | 0 | 31 | 31 | 85 | 66 | 99.8 | 50 | 20 | 37 | 0 | 76 | 4 | 0 | 51 | 24
5 | COc1ccc(Nc2nccc(NCCNC(=O)c3cc4ccccc4s3)n2)cc1 [GSK1379896] | 0 | 0 | 0 | 4 | 0 | 0 | 0 | 0 | 0 | 16 | 33 | 0 | 0 | 24 | 0 | 2 | 0 | 0 | 0 | 0
6 | CN(C)S(=O)(=O)c1cc(-c2ccc3nccc(-c4cccc(S(N)(=O)=O)c4)c3c2)cnc1N [GSK1669921] | 8 | 0 | 0 | 0 | 0 | 0 | 7 | 0 | 0 | 27 | 56 | 0 | 0 | 33 | 0 | 19 | 0 | 0 | 4 | 0
7 | COc1cccc(C2=C(Nc3ccc(Cl)c(C(=O)O)c3)C(=O)NC2=O)c1 [SB-390769] | 0 | 0 | 0 | 0 | 13 | 0 | 0 | 0 | 0 | 97.4 | 18 | 0 | 7 | 0 | 8 | 100 | 18 | 4 | 5 | 100
8 | COC(=O)Nc1nc2ccc(Oc3ccc(NC(=O)Nc4cc(C(F)(F)F)ccc4F)cc3)cc2n1C.Cl [GW692089] | 0 | 0 | 0 | 0 | 2 | 23 | 0 | 1 | 0 | 0 | 15 | 0 | 0 | 94.2 | 62 | 20 | 0 | 75 | 90.2 | 34
9 | Cc1occc1-c1ncc(OC[C@@H](N)Cc2c[nH]c3ccccc23)cc1-c1ccc2[nH]nc(C)c2c1.O=C(O)C(F)(F)F [GSK682037] | 0 | 44 | 62 | 68 | 33 | 35 | 7 | 0 | 90.7 | 43 | 76 | 13 | 50 | 66 | 45 | 97.2 | 17 | 0 | 0 | 39
10 | O=c1[nH]cc(-c2ccc(N3CCOCC3)cc2)c2sc(-c3cn[nH]c3)cc12 [GSK2276055] | 2 | 0 | 0 | 0 | 0 | 0 | 0 | 9 | 17 | 5 | 8 | 29 | 17 | 7 | 0 | 26 | 0 | 0 | 9 | 19
11 | O=C(O)C(F)(F)F.O=C(O)C(F)(F)F.O=c1[nH]ccc2nc(N[C@@H]3CCCNC3)nc(Nc3ccc(S(=O)(=O)N4CCOCC4)cc3)c12 [GSK2177277] | 61 | 95.3 | 98.2 | 90.5 | 97.1 | 27 | 96.6 | 91.6 | 99.4 | 99.4 | 100 | 86 | 100 | 100 | 90.2 | 98.1 | 81 | 7 | 59 | 90.8
12 | c1ccc(Oc2ccc(Nc3ccnc4cc(-c5ccc(CNCCN6CCOCC6)o5)ccc34)cc2)nc1 [GW567145] | 0 | 0 | 0 | 0 | 0 | 34 | 90.8 | 94.2 | 0 | 0 | 100 | 0 | 0 | 9 | 0 | 37 | 0 | 0 | 19 | 10
13 | CC(=O)N1CCN(c2ccc(Nc3nccc(-c4sc(C(C)C)nc4-c4cccc(NS(=O)(=O)c5cccc(Cl)c5)c4)n3)cn2)CC1 [GSK1660437] | 0 | 0 | 0 | 0 | 12 | 0 | 1 | 0 | 23 | 99.2 | 99.8 | 0 | 57 | 44 | 0 | 18 | 0 | 7 | 51 | 0
14 | Cc1ccc(C(=O)Nc2ccc(Nc3ccnc4cc(-c5nccs5)ccc34)cc2O)cc1.Cl [GW494702] | 0 | 0 | 0 | 0 | 0 | 15 | 13 | 0 | 0 | 21 | 99.9 | 0 | 1 | 24 | 0 | 47 | 0 | 22 | 8 | 12
15 | Cl.c1ccc(-c2ccc3c(Nc4ccc5[nH]ccc5c4)ccnc3c2)nc1 [GW440138] | 0 | 0 | 0 | 0 | 0 | 0 | 0 | 0 | 0 | 0 | 83 | 0 | 0 | 34 | 0 | 75 | 0 | 2 | 0 | 0
16 | O=C(Nc1cccc(-c2nn3ccccc3c2-c2ccnc(Nc3cccc(F)c3)n2)c1)c1c(F)ccc(F)c1Cl [GSK357952] | 0 | 0 | 3 | 3 | 0 | 0 | 0 | 15 | 0 | 25 | 88 | 0 | 0 | 51 | 0 | 0 | 0 | 0 | 29 | 0
17 | O=C(Nc1cccc(Oc2ccc3nc(NC(=O)C4CC4)cn3n2)c1)c1ccccc1C(F)(F)F | 0 | 0 | 6 | 21 | 12 | 0 | 69 | 82 | 17 | 0 | 99.8 | 14 | 15 | 26 | 7 | 2 | 0 | 0 | 0 | 0
18 | C[C@@H]1CC[C@@H](C(=O)Nc2ccccc2)CN1c1cc(-c2ccc3c(N)n[nH]c3c2)nc(N)n1 [GSK2286062] | 0 | 0 | 9 | 0 | 0 | 3 | 15 | 1 | 33 | 8 | 4 | 8 | 31 | 39 | 0 | 9 | 0 | 0 | 12 | 16
19 | COc1cc(Nc2nccc(N3CCC(NC(=O)Nc4cccc(C(C)=O)c4)C3)n2)cc(OC)c1OC (stereo not shown) [GSK1379753] | 0 | 0 | 0 | 0 | 6 | 0 | 0 | 0 | 0 | 55 | 99.6 | 0 | 0 | 23 | 12 | 0 | 0 | 9 | 62 | 0
20 | Oc1cc(Nc2ccnc3cc(I)ccc23)ccc1F [GW552771] | 0 | 0 | 0 | 0 | 5 | 20 | 0 | 0 | 11 | 34 | 96.5 | 0 | 0 | 34 | 0 | 55 | 0 | 0 | 14 | 0
